# Measurements reported in the supplement of paper PMC6522484.
# ± gives the standard deviation of the averaged measurements.
# What was measured:
# [1] = test system: DLD1; assay: cell viability (CellTiter-Glo) relative to plate median (fraction of plate median); higher = more viable cells; conditions: 5 µM; treatment time 24 h; reporter: 7TFP
# Outline: (§1)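 Stable lentiviral TCF/Wnt firefly luciferase reporters (7TFP or TCF4/Wnt) were present in the colorectal cancer cell lines used. These cells received library compounds at a final 5 µM for 24 h, and parallel plates were read for firefly luciferase or CellTiterGlo luminescence. Each well was normalised to the plate median, and the value reported is the mean of two independent replicates.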
# [2] = test system: HCT116; assay: as above; conditions: 5 µM; treatment time 24 h; reporter: TCF4/Wnt
# Outline: as §1
# [3] = test system: SW480; assay: as above; conditions: 5 µM; treatment time 24 h; reporter: 7TFP
# Outline: as §1
# [4] = test system: DLD1; assay: TCF/Wnt firefly luciferase reporter signal relative to plate median (fraction of plate median); higher = higher Wnt reporter signal; conditions: 5 µM; treatment time 24 h; reporter: 7TFP
# Outline: as §1
# [5] = test system: SW480; assay: as above; conditions: 5 µM; treatment time 24 h; reporter: 7TFP
# Outline: as §1
Compound,cell viability [1],cell viability [2],cell viability [3],TCF/Wnt firefly luciferase reporter signal [4],TCF/Wnt firefly luciferase reporter signal [5]
O=CN(O)CCCC(NC(=O)C(CO)NC(=O)C1COC(c2ccccc2O)=N1)C(=O)NCCC(=O)NC1CCCN(O)C1=O (stereo not given) [Oxachelin hydrate],1.09 ± 0.13,1.11 ± 0.12,1.02 ± 0.05,1.2 ± 0.014,0.946 ± 0.16
O=C(Nc1ccccc1)Nc1ccccc1,1.02 ± 0.13,0.996 ± 0.048,1.05 ± 0.092,1.2 ± 0.11,1.01 ± 0.04
CC1(C)CCC[C@]2(C)[C@@H]3[C@H]1[C@@H](O)[C@@]2(C)C[C@H]3O,1.005 ± 0.0071,0.991 ± 0.11,1.12 ± 0.014,0.981 ± 0.023,1.13 ± 0.014
"CC(C)CC1NC(=O)C2CCCN2C1=O (single isomer, unassigned; isomere) [Cyclo(leucylprolyl) (Isomere)]",0.919 ± 0.068,0.94 ± 0.016,1.02 ± 0.054,0.69 ± 0.27,1.12 ± 0.064
COc1ccc(C(C)=O)c(OC)c1,0.971 ± 0.056,0.963 ± 0.15,0.9765 ± 0.00071,0.864 ± 0.044,1.03 ± 0.16
Nc1ccc(S(=O)(=O)Nc2ncccn2)cc1,0.92 ± 0.032,1.04 ± 0.069,0.9685 ± 0.0021,1.05 ± 0.14,1.01 ± 0.083
C[N+]1(C)C[C@H](O)C[C@H]1C(=O)[O-],1.03 ± 0.014,0.985 ± 0.035,0.967 ± 0.0099,1.06 ± 0.035,0.869 ± 0.025
O=C([O-])c1ccccc1O.[Na+],1.06 ± 0.035,1.02 ± 0.077,1.07 ± 0.028,1.04 ± 0.09,1.02 ± 0.014
CCN(CC)CCOC(=O)C1(C2CCCCC2)CCCCC1,0.98 ± 0.0014,1.02 ± 0.14,1.045 ± 0.0071,0.9375 ± 0.0078,1.045 ± 0.0071
COc1ccc2c(c1)OC/C(=C/c1ccc(O)c(O)c1)C2=O,0.99 ± 0.043,1.01 ± 0.021,0.986 ± 0.035,0.944 ± 0.033,1.09 ± 0.078
Cc1c(C)c2c(c(C)c1O)CCC(C)(COc1ccc(CC3SC(=O)NC3=O)cc1)O2 (stereo not given),1.05 ± 0.085,1.04 ± 0.071,1.06 ± 0.021,0.942 ± 0.11,1.04 ± 0.021
CCCCC(=O)N(Cc1ccc(-c2ccccc2-c2nnn[nH]2)cc1)[C@H](C(=O)O)C(C)C,0.908 ± 0.081,0.988 ± 0.17,1 ± 0.054,0.985 ± 0.078,0.919 ± 0.09
COc1ccc2ccc(=O)oc2c1,1.02 ± 0.021,0.992 ± 0.025,0.97 ± 0.0071,0.973 ± 0.053,0.915 ± 0.12
CCn1cc(C(=O)O)c(=O)c2cnc(N3CCNCC3)nc21,0.976 ± 0.049,0.943 ± 0.12,1 ± 0.025,0.891 ± 0.21,0.98 ± 0.13
NC1(C(=O)O)CCCC1,0.9495 ± 0.00071,1.02 ± 0.035,0.9955 ± 0.0064,1.02 ± 0.081,1.055 ± 0.0071
CNCCCN1c2ccccc2CCc2ccccc21,0.994 ± 0.023,0.933 ± 0.013,0.909 ± 0.041,0.868 ± 0.035,0.934 ± 0.045
O=C(O)c1ccc(S(=O)(=O)N(Cl)Cl)cc1,0.936 ± 0.027,1 ± 0.028,0.8755 ± 0.0078,0.937 ± 0.052,0.876 ± 0.03
CCC(C)C(=O)OC1[C@@H]2CC3=C4CC(=O)O[C@@H](c5ccoc5)[C@]4(C)CCC3[C@@](C)(C2=O)[C@@H](CC(=O)OC)C1(C)C (stereo not given in full),1.085 ± 0.0071,1.19 ± 0.092,1.18 ± 0.092,1.15 ± 0.15,0.938 ± 0.088
COc1cc(OC)c2c(c1Cl)O[C@@]1(C(=O)CC(=O)C[C@H]1C)C2=O,1.02 ± 0.014,0.983 ± 0.14,1.005 ± 0.0071,1.13 ± 0.057,1.02 ± 0.028
NS(=O)(=O)c1cc2c(cc1Cl)NC(C(Cl)Cl)NS2(=O)=O (stereo not given),0.977 ± 0.047,1.06 ± 0.078,0.973 ± 0.0028,1.11 ± 0.29,0.991 ± 0.013
CC12CCC(CC1=O)C2(C)C (stereo not given),0.974 ± 0.037,0.941 ± 0.2,1.04 ± 0.05,1.02 ± 0.061,0.969 ± 0.14
C/C=C/CCC(=O)c1cc(C)c(O)cc1O [Sohirnone A],1.04 ± 0.09,1.06 ± 0.1,0.9585 ± 0.0078,1.02 ± 0.082,0.969 ± 0.044
CNCCC=C1c2ccccc2CCc2ccccc21,0.9585 ± 0.00071,0.979 ± 0.12,0.972 ± 0.0057,1.02 ± 0.079,1.04 ± 0.12
CC[C@@H](C)c1cc(=O)c2c(CO)cc3c(c2o1)C(=O)c1c(O)cccc1C3=O [Espicufolin],1.09 ± 0.092,1.13 ± 0.057,1.055 ± 0.0071,1.29 ± 0.15,1.06 ± 0.057
O=C(/C=C/c1ccc(O)cc1)c1ccc(O)cc1O,0.97 ± 0.012,1.03 ± 0.08,0.968 ± 0.0099,1 ± 0.15,0.862 ± 0.076
OCC(O)C(O)C(O)C(O)C(O)CO (stereo not given),1.05 ± 0.042,1.035 ± 0.0071,0.986 ± 0.049,0.9515 ± 0.005,1.02 ± 0.091
COc1cc(Cc2cnc(N)nc2N)cc(OC)c1OC,0.988 ± 0.013,1 ± 0.15,0.991 ± 0.013,1 ± 0.057,0.831 ± 0.17
CC(CCC(=O)O)[C@H]1CCC2C3C[C@H](O)[C@@H]4C[C@H](O)CC[C@]4(C)C3CC[C@@]21C (stereo partly drawn) [alpha-HYDROXYDEOXYCHOLIC ACID],1.04 ± 0.13,1.1 ± 0.078,1.06 ± 0.014,0.947 ± 0.1,0.974 ± 0.052
COC(=O)C[C@H]1C2(C)CC34OC5(C)O[C@@]6([C@H](OC(C)=O)C(OC(C)=O)[C@]7(C)C(/C(=C(/O)C(C)C)C(=O)O[C@H]7c7ccoc7)[C@@]6(O5)[C@H](OC(C)=O)[C@@]3(O)C2OC(=O)C(C)C)[C@]14C (stereo not given in full),1.02 ± 0.021,0.959 ± 0.1,1.01 ± 0.021,1.05 ± 0.14,1.08
C(=C\c1ccccc1)/CN1CCN(C(c2ccccc2)c2ccccc2)CC1,0.989 ± 0.072,1.09 ± 0.021,1.035 ± 0.0071,1.17 ± 0.11,0.936 ± 0.15
